Data: PubChem BioAssay AID1347417 (National Center for Advancing Translational Sciences (NCATS), 2020)
Out of some 120,000 compounds screened, about 5,300 (4.4%) were called active. Entries that show only a call come without a potency. Roughly 22% stayed inconclusive and do not appear here. The call rests on the fitted dose curve; in most records, active means well fitted inhibition curve with a large enough effect; inconclusive means small, poorly fitted or top-dose-only effect; inactive means no such curve, though single readings can be large or run the other way. Many of the other results were omitted from the sample, so actives are more common in it than they were.
Potency means the concentration at half of the fitted maximal effect.

Test: qHTS Primary assay for Inhibitors of Plasmodium falciparum Dd2 growth in vitro; further: nearly all actives have a fitted effect of over 65% in size
Details: P. falciparum Dd2 growth, SYBR Green, 72 h; series mostly up to 28.9 µM
In short: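 Infected erythrocytes (Dd2, 0.3% parasitemia, 2.5% hematocrit final) are added to compound in RPMI-1640/Albumax II medium, grown 72 h at 37C in low oxygen, then lysed with saponin/Triton-X containing SYBR Green and read by fluorescence.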
In the case of `COCCN1CCCCCC(O)c2cc(C(=O)Nc3cccc(OC)c3)ccc21` (stereo unspecified), the Potency is reported as “inactive”. In the case of `CC(=O)Nc1cccc(NC(=O)C2CC(=O)N(c3n[nH]c4ccccc34)C2)c1` (stereo unspecified), the Potency is reported as “inactive”. For `Cc1ccc(CCNC(=O)c2ccc3c(c2)nc2n3CCC(C)C2)cc1` (stereo unspecified), the Potency was “inactive”. For `O=C(NCCc1cn[nH]c1)[C@H]1CCC[C@@H](O)C1`, the Potency was “inactive”. For `Cc1ccc(CN2CCCOCCNC(=O)CC2)o1`, the Potency was “inactive”. For `O=C(c1ccc(C(F)(F)F)cc1)N1CCC([C@@H]2CNC[C@H]2CO)CC1`, the Potency was “inactive”. In the case of `Cc1cccc(C)c1-c1nc(C(=O)NCc2ccc(F)cc2)n2ccccc12`, the Potency is reported as “inactive”. In the case of `CN1c2cc(C(=O)Nc3ccc(Cl)cc3)ccc2C(=O)N2CCCCCC21` (stereo unspecified), the Potency is reported as “inactive”. With `Cc1noc2c(NC3CCCCC3)cc(-c3ccsc3)nc12` the Potency was “inactive”. For `COc1ccc([C@H]2C[C@@H](O)[C@@H](O)[C@@H]2NC(=O)c2ccccc2)cc1`, the Potency was “inactive”. In the case of `CCc1cccc(NC(=O)c2cnc(N3CCOCC3)c3ccccc23)c1`, the Potency is reported as “inactive”. For `CCn1nccc1C(=O)N1CCn2nnc(CCC(=O)NCc3ccccc3)c2C1`, the Potency was “inactive”. In the case of `COCC(=O)Nc1ccc([C@H]2OCC(=O)N[C@@H]2CO)cc1`, the Potency is reported as “inactive”. For `Cc1nc(-c2c3n(c(=O)n(Cc4ccc(Br)cc4)c2=O)CCCCC3)no1`, the Potency was “inactive”. In the case of `CC1(C)[C@H](Cc2cc(CC3CCCCC3)on2)C[C@@H]1NC(=O)C1CCC1`, the Potency is reported as 11.2 µM (active). In the case of `Cc1cccc(C)c1CN1CCC2(CC1)Cc1ccccc1CNC2=O`, the Potency is reported as “inactive”. With `CCN1c2cc(C(=O)Nc3ccc(OC)c(F)c3)ccc2C(=O)N2CCCCC21` (stereo unspecified) the Potency was “inactive”. In the case of `CCN1C(=O)COC[C@@H]1C(O)c1ccc(NC(=O)Cc2ccc(OC)cc2)cc1` (stereo partly specified), the Potency is reported as “inactive”. For `CC(C)c1ccc(NC(=O)c2ccc3c(O)c(S(=O)(=O)c4ccccc4)c(=O)[nH]c3c2)cc1`, the Potency was 11.2 µM (active). With `Cc1ccccc1CNC(=O)c1ccc2c(c1)N(C)C1CCCCN1C2=O` (stereo unspecified) the Potency was 4.47 µM (active). In the case of `Cc1ccsc1-c1[nH]nc2ncc(-c3ccccc3O)nc12`, the Potency is reported as “inactive”. In the case of `CCNC(=O)[C@@H]1C[C@H](N)CN1C(=O)[C@@H](C)c1ccc2cc(OC)ccc2c1`, the Potency is reported as “inactive”. With `Cn1ncc(N2CCC(C(=O)N3CC=C(c4ccccc4)CC3)C2)cc1=O` (stereo unspecified) the Potency was “inactive”. For `COc1ccc(CCNC(=O)c2ccc(-n3c(C)cc4c3CCCC4)cc2)cc1OC`, the Potency was 11.2 µM (active). With `COc1ccccc1N1CCN(c2ncnc3onc(-c4ccc(F)cc4)c23)CC1` the Potency was “inactive”. With `CC(C)(C)c1nc(C(=O)N2CCOCC2)n2ccccc12` the Potency was “inactive”. For `COc1ccc(CCNc2nc(-c3ccc(F)cc3)cc(C(F)(F)F)n2)cc1OC`, the Potency was “inactive”. In the case of `CC(=O)c1ccc(NC(=O)c2nc3nc(C)cc(C(F)F)n3n2)cc1`, the Potency is reported as “inactive”. With `Cc1ccc(NC(=O)c2cc3n(n2)CC(c2ccc4c(c2)OCO4)OC3)cc1C` (stereo unspecified) the Potency was “inactive”. For `COc1ccc(NC(=O)Cn2ccn3nc(-c4ccc(F)cc4)c(CO)c3c2=O)c(OC)c1`, the Potency was “inactive”. With `Cc1cc(CNC(=O)C2CCCN(C3CCN(CCc4ccccc4)CC3)C2)on1` (stereo unspecified) the Potency was “inactive”. With `COc1ccc2nc(C[C@@H]3C[C@@H](C(C)C)[C@H](CNC(=O)CC(C)(C)CC(=O)O)C=C3C)[nH]c2c1` the Potency was “inactive”. In the case of `COc1cccc([S+](=O)([O-])N2CCC3(C2)C(=NC2CCCCC2)NC(=O)N3c2cccnc2)c1` (stereo unspecified), the Potency is reported as “inactive”. For `CN1C(=O)c2cccn2CC1C(=O)N1CCc2ccccc21` (stereo unspecified), the Potency was “inactive”. With `C[C@]1(CO)C2CC[C@@H](O)[C@@H](CC(=O)N3CC[C@@H](O)C3)[C@]2(C)CC[C@H]1OC(=O)Nc1ccc(Oc2ccccc2)cc1` (stereo partly specified) the Potency was “inactive”. For `CC(=O)c1ccc(NC(=O)C2CCN(S(=O)(=O)c3c(C)noc3/C=C/c3ccc(C)cc3)CC2)cc1`, the Potency was “inactive”. In the case of `CCn1ncc(C(=O)N2CC[C@@H]3CN(S(C)(=O)=O)[C@@H]3C2)c1C`, the Potency is reported as “inactive”. In the case of `Cc1cc(C)cc(C(=O)Nc2ccc3c(N4CCCC4)ncnc3c2)c1`, the Potency is reported as 0.708 µM (active). For `COCCOc1ccnc(-c2noc([C@@H]3CCCN3Cc3ccc(Cl)cc3)n2)c1`, the Potency was 3.98 µM (active). With `Cn1cc(CC(=O)N2CCCc3ncc(C(=O)NCc4ccc(F)cc4)cc32)c2ccccc21` the Potency was “inactive”. In the case of `COc1ccc(Nc2ncc(C(=O)Nc3cc(C)ccc3OC)c3ccccc23)cc1`, the Potency is reported as “inactive”. In the case of `NC(=O)CCNC(=O)C1=C[C@@H](NC(=O)CC2(CC(=O)O)CCCC2)[C@@H](O)[C@H](O)C1`, the Potency is reported as “inactive”. For `O=C(NC1CC(=O)N(Cc2ccccc2C(F)(F)F)C1)c1ccc[n+]([O-])c1` (stereo unspecified), the Potency was “inactive”. In the case of `Cc1cc(CN(C)C(=O)c2cc(COc3ccc(F)cc3F)on2)on1`, the Potency is reported as “inactive”. For `CCCNC(=O)CCC1CCN(C(=O)c2ccc(C)cc2)CC1`, the Potency was “inactive”. With `O=C(NCCC1CCN(C(=O)Nc2cccc(F)c2)CC1)c1ccco1` the Potency was “inactive”. In the case of `Cc1ccc(C2=NC3(CCN(C(=O)c4ccc(C#N)cc4)CC3)ON2)cc1`, the Potency is reported as 4.47 µM (active). For `Cc1ccc(CN2CCc3nc(N4CCN(C)CC4)ncc3C2)cc1`, the Potency was “inactive”. With `COC1CCN(CC2CCCCCN2C(=O)NCc2ccc(F)cc2)CC1` (stereo unspecified) the Potency was “inactive”. In the case of `Cc1cnc(C)c(N2CCN(C(=O)[C@H]3CC[C@@H](N)C3)CC2)n1`, the Potency is reported as “inactive”. In the case of `CC(=O)c1cc(CN2CCn3nc(C(O)c4ccnn4C)cc3C2)cs1` (stereo unspecified), the Potency is reported as “inactive”. In the case of `Fc1ccc(-c2cc(NC3CCCC3)nc3[nH]ccc23)nc1`, the Potency is reported as “inactive”. For `COCc1nc(CCNC(=O)CCc2ccccc2)no1`, the Potency was “inactive”. In the case of `Cc1ccc2c(c1)N1C(=O)OC[C@@H]1CCN(C(=O)c1ccno1)C2`, the Potency is reported as “inactive”. With `Cc1ccc(Cl)cc1N1CCN(C(=O)c2cccn3c(=O)c4cc(Cl)ccc4nc23)CC1` the Potency was “inactive”. With `O=C(NCc1ccco1)[C@@H]1Cc2nc[nH]c2CN1CCCc1ccccc1` the Potency was 7.94 µM (active). With `CC(=O)N1CCCN(Cc2nnc(C(=O)N3CCC[C@@H]3C(c3ccccc3)c3ccccc3)n2-c2ccccc2)CC1` the Potency was “inactive”. In the case of `Cc1cccc(C)c1NC(=O)N1CCC(OC2CCN(S(C)(=O)=O)CC2)CC1`, the Potency is reported as “inactive”. For `CN1CCC2(C1)CN(CC1CCOCC1)c1ccc(C(=O)NCCCn3ccnc3)cc12` (stereo unspecified), the Potency was “inactive”. For `CCOC(=O)c1c(C)[nH]c(C)c1S(=O)(=O)N1CCC(C(=O)Nc2ccc(C)c(Cl)c2)CC1`, the Potency was “inactive”. In the case of `COc1ccccc1OC1(C(=O)O)CCN(C(=O)CC2CC2)CC1`, the Potency is reported as “inactive”. In the case of `COc1ccc(CCNC(=O)c2noc(-c3ccc(C)cc3)n2)cc1OC`, the Potency is reported as “inactive”. With `CC1CCC2(CC1)OCC(C(=O)NCc1ccc3c(c1)OCO3)N2C(=O)c1ccccc1F` (stereo unspecified) the Potency was “inactive”. With `Cc1ccc(CN2C(=O)[C@@H]3C[C@@H](O)CN3C3(CN(Cc4ccncc4)C3)C2=O)o1` the Potency was “inactive”. For `Cc1ccc(-n2cnc3cc(C(=O)NCCC4=CCCCC4)ccc32)cc1Cl`, the Potency was “inactive”. For `O=C(NCCC1CCN(C(=O)Nc2ccc(F)cc2F)CC1)c1cccs1`, the Potency was “inactive”. For `O=C1CCC2(CCN(Cc3ccc4[nH]ccc4c3)CC2)CN1CCc1ccccc1`, the Potency was 7.08 µM (active). For `O=C(N1CCCC(Cc2nc(C3CCOCC3)no2)C1)C1(c2ccccc2)CC1` (stereo unspecified), the Potency was “inactive”. In the case of `O=C(NCc1cc(F)cc(F)c1)c1noc(-c2ccc3c(c2)OCO3)n1`, the Potency is reported as “inactive”. With `O=c1[nH]c(N2CCOCC2)nc2c1CCN(Cc1cccc(F)c1)CC2` the outcome was “inactive [at 5.79 µM]”. In the case of `COc1ccc(C(=O)N2CCCC3(C2)C(=NC2CCCC2)NC(=O)N3c2cc(F)cc(F)c2)cc1` (stereo unspecified), the Potency is reported as “inactive”. With `c1cncc(CNc2cc(-c3cnc4ccccc4n3)c3cc[nH]c3n2)c1` the Potency was 3.98 µM (active). In the case of `Cc1ccc(NC(=O)CC2=C3CCCCC3NC2=O)cc1` (stereo unspecified), the Potency is reported as “inactive”. With `c1ccc(-c2nnc(CN3CCN(c4cnccn4)CC3)o2)cc1` the Potency was “inactive”. For `OC[C@@H]1CN(Cc2cccnc2)C[C@H]1c1ccncc1`, the Potency was “inactive”. With `COc1ccc(-c2nc(C3CC3)nc3c2CCN(C(=O)c2ccc(C(F)(F)F)cc2)CC3)cc1` the Potency was 5.01 µM (active). For `COc1ccc(-c2ccc3c(c2)C(=O)N2CCN(C(=O)CC4(CC(=O)O)CCCC4)C[C@H]2C(=O)N3)cc1`, the Potency was “inactive”. For `COc1ccc(-c2nc(C3CC3)nc3c2CCN([S+](=O)([O-])c2ccccc2)CC3)cc1`, the Potency was 7.94 µM (active). For `CC(C)OC(=O)c1ccc(NC(=O)Cn2nc3c(cc2=O)CCCCC3)cc1`, the Potency was “inactive”. With `CC1CCN(C(=O)C[C@@H]2c3nc(NC(=O)c4ccnc(Cl)c4)sc3C[C@@H]3[C@](C)(CO)[C@H](O)CC[C@]32C)CC1` the Potency was 6.31 µM (active). In the case of `Cc1ccc(C)c(Oc2c(C(F)(F)F)oc3c(CN4CCN(C)CC4)c(O)ccc3c2=O)c1`, the Potency is reported as 0.501 µM (active). In the case of `C=CCNC(=O)c1cn2c(n1)CN([S+](C)(=O)[O-])CC2`, the Potency is reported as “inactive”. With `COc1ccc(-c2nc(C(C)C)nc3c2CN(C(=O)c2ccccc2F)CC3)cc1` the Potency was “inactive”. In the case of `CCN1CCc2nc3sc(C(=O)Nc4ccccc4OC(F)(F)F)c(N)c3cc2C1`, the Potency is reported as 10 µM (active). In the case of `COC(=O)c1ccc(NC(=O)c2cnn(-c3ccc(Cl)cc3)c2C2CCN(C(=O)OC(C)(C)C)CC2)cc1`, the Potency is reported as 7.94 µM (active). With `COc1ccc(N2CCN(CCCNC(=O)C3(CCO)CC34CCOCC4)CC2)cc1` (stereo unspecified) the Potency was “inactive”. With `COc1cccc(C(=O)N2C(C(=O)NC(C)C)COC23CCN(C(=O)c2cccc(F)c2)CC3)c1` (stereo unspecified) the Potency was “inactive”. In the case of `CS(=O)(=O)N1CCC(OC2CCN(C(=O)c3cccc(Cl)c3)CC2)CC1`, the Potency is reported as “inactive”. In the case of `Cc1ccc(-n2c(C3CCN(C(=O)c4ccccc4C(F)(F)F)CC3)n[nH]c2=O)cc1`, the Potency is reported as “inactive”. With `CN1CC(=O)N(c2ccccc2F)Cc2c(NCCc3ccc(F)cc3)ncnc21` the Potency was “inactive”. With `CCn1cc(S(=O)(=O)N2CCC3(CC2)CN(Cc2ccc(OC)cc2)C3=O)cn1` the Potency was “inactive”.
